# Values joined by “and” are separate entries in the source; they are usually repeats but may differ in a detail not shown here. Equal values may be shown once. Screen size: about 5,500 compounds; about 2,000 (36%) were called active. About 18% were inconclusive and are not listed. Rule as the data show it: active = normalized growth mostly below about 0.91 (no sharp cut-off); inconclusive = no clear call, values can overlap the other calls; inactive = mostly above about 0.92. The list shows a part of the results. More than one record can exist for a structure, and the calls need not agree.
# Assay: chemical genetic growth profiling, strain panel (AID 1159580);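 also: tested at 20 µM; growth read once vehicle control cultures reached saturation at 30 °C; 1 = growth at the plate median or of vehicle wells; lower values mean less growth of the strain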
# Details: growth OD
compound,measurement,setting,value
O=C(CCCN1CCC(O)(c2ccc(Cl)cc2)CC1)c1ccc(F)cc1,normalized growth,"S. cerevisiae deletion strains, locus YJR043C, strain POL32, stronger effect = lower value",0.93 (inactive)
same,normalized growth,"S. cerevisiae deletion strains, locus YJR066W, strain TOR1, stronger effect = lower value",0.939 (inactive)
same,normalized growth,"S. cerevisiae deletion strains, locus YJR075W, strain HOC1, stronger effect = lower value",0.819 (active)
same,normalized growth,"S. cerevisiae deletion strains, locus YKL009W, strain mrt4, stronger effect = lower value",0.963 (inactive)
same,normalized growth,"S. cerevisiae deletion strains, locus YKL068W, stronger effect = lower value",1.02 (inactive)
same,normalized growth,"S. cerevisiae deletion strains, locus YKL085W, strain MDH1 (second series), stronger effect = lower value",1.02 (inactive)
same,normalized growth,"S. cerevisiae deletion strains, locus YKL085W, strain MDH1, stronger effect = lower value",1.02 (inactive)
same,normalized growth,"S. cerevisiae deletion strains, locus YKL160W, strain elf1, stronger effect = lower value",0.904 (inactive)
same,normalized growth,"S. cerevisiae deletion strains, locus YKR001C, strain vps1, stronger effect = lower value",0.247 (active)
same,normalized growth,"S. cerevisiae deletion strains, locus YKR026C, strain gcn3, stronger effect = lower value",1.03 (inactive)
same,normalized growth,"S. cerevisiae deletion strains, locus YKR091W, strain srl3, stronger effect = lower value",1.03 (inactive)
same,normalized growth,"S. cerevisiae deletion strains, locus YLL001W, strain dnm1, stronger effect = lower value",0.958 (inactive)
same,normalized growth,"S. cerevisiae deletion strains, locus YLL026W, stronger effect = lower value",0.947 (inactive)
same,normalized growth,"S. cerevisiae deletion strains, locus YLL041C, strain sdh2, stronger effect = lower value",1.02 (inactive)
same,normalized growth,"S. cerevisiae deletion strains, locus YLR027C, strain aat2, stronger effect = lower value",0.911 (active)
same,normalized growth,"S. cerevisiae deletion strains, locus YLR039C, strain RIC1, stronger effect = lower value",1.39 [resistant] (active)
same,normalized growth,"S. cerevisiae deletion strains, locus YLR058C, strain SHM2, stronger effect = lower value",0.746 (active)
same,normalized growth,"S. cerevisiae deletion strains, locus YLR102C, strain apc9, stronger effect = lower value",1.02 (inactive)
same,normalized growth,"S. cerevisiae deletion strains, locus YLR113W, strain HOG1, stronger effect = lower value",1.03 (inactive)
same,normalized growth,"S. cerevisiae deletion strains, locus YLR221C, strain rsa3, stronger effect = lower value",0.923 (inactive)
same,normalized growth,"S. cerevisiae deletion strains, locus YLR258W, strain gsy2, stronger effect = lower value",0.938 (inactive)
same,normalized growth,"S. cerevisiae deletion strains, locus YLR262C, strain YPT6 (second series), stronger effect = lower value",0.893 (inactive)
same,normalized growth,"S. cerevisiae deletion strains, locus YLR262C, strain YPT6, stronger effect = lower value",1.37 (inactive)
same,normalized growth,"S. cerevisiae deletion strains, locus YLR268W, strain sec22, stronger effect = lower value",0.794 (active)
same,normalized growth,"S. cerevisiae deletion strains, locus YLR320W, strain mms22, stronger effect = lower value",0.49 (active)
same,normalized growth,"S. cerevisiae deletion strains, locus YLR330W, strain CHS5, stronger effect = lower value",0.849 (active)
same,normalized growth,"S. cerevisiae deletion strains, locus YLR342W, strain FKS1 (second series), stronger effect = lower value",0.726 (active)
same,normalized growth,"S. cerevisiae deletion strains, locus YLR342W, strain FKS1, stronger effect = lower value",1.01 (inactive)
same,normalized growth,"S. cerevisiae deletion strains, locus YLR357W, strain rsc2, stronger effect = lower value",1.19 [resistant] (active)
same,normalized growth,"S. cerevisiae deletion strains, locus YLR370C, strain arc18, stronger effect = lower value",0.965 (inactive)
same,normalized growth,"S. cerevisiae deletion strains, locus YLR371W, strain rom2, stronger effect = lower value",1 (inactive)
same,normalized growth,"S. cerevisiae deletion strains, locus YLR384C, strain iki3, stronger effect = lower value",0.999 (inactive)
same,normalized growth,"S. cerevisiae deletion strains, locus YLR418C, strain cdc73, stronger effect = lower value",0.496 (active)
same,normalized growth,"S. cerevisiae deletion strains, locus YML016C, strain PPZ1, stronger effect = lower value",0.915 (active)
same,normalized growth,"S. cerevisiae deletion strains, locus YML032C, strain rad52, stronger effect = lower value",0.82 (active)
same,normalized growth,"S. cerevisiae deletion strains, locus YML120C, strain ndi1, stronger effect = lower value",0.932 (inactive)
same,normalized growth,"S. cerevisiae deletion strains, locus YML124C, strain tub3, stronger effect = lower value",0.994 (inactive)
same,normalized growth,"S. cerevisiae deletion strains, locus YMR058W, strain fet3, stronger effect = lower value",0.821 (active)
same,normalized growth,"S. cerevisiae deletion strains, locus YMR078C, strain ctf18, stronger effect = lower value",1.01 (inactive)
same,normalized growth,"S. cerevisiae deletion strains, locus YMR125W, strain sto1, stronger effect = lower value",0.876 (active)
same,normalized growth,"S. cerevisiae deletion strains, locus YMR129W, stronger effect = lower value",1.03 (inactive)
same,normalized growth,"S. cerevisiae deletion strains, locus YMR205C, strain PFK2, stronger effect = lower value",0.949 (inactive)
same,normalized growth,"S. cerevisiae deletion strains, locus YMR223W, strain ubp8, stronger effect = lower value",0.8 (active)
same,normalized growth,"S. cerevisiae deletion strains, locus YMR231W, strain pep5, stronger effect = lower value",1.01 (inactive)
same,normalized growth,"S. cerevisiae deletion strains, locus YMR263W, strain SAP30, stronger effect = lower value",0.996 (inactive)
same,normalized growth,"S. cerevisiae deletion strains, locus YMR307W, strain GAS1, stronger effect = lower value",0.526 (active)
same,normalized growth,"S. cerevisiae deletion strains, locus YNL067W, strain RPL9B, stronger effect = lower value",0.844 (active)
same,normalized growth,"S. cerevisiae deletion strains, locus YNL071W, strain lat1, stronger effect = lower value",0.552 (active)
same,normalized growth,"S. cerevisiae deletion strains, locus YNL153C, strain GIM3, stronger effect = lower value",0.826 (active) and 0.893 (inactive)
same,normalized growth,"S. cerevisiae deletion strains, locus YNL175C, strain NOP13, stronger effect = lower value",0.664 (active)
same,normalized growth,"S. cerevisiae deletion strains, locus YNL183C, strain NPR1, stronger effect = lower value",0.971 (inactive)
same,normalized growth,"S. cerevisiae deletion strains, locus YNL197C, strain WHI3, stronger effect = lower value",0.997 (inactive)
same,normalized growth,"S. cerevisiae deletion strains, locus YNL209W, strain ssb2, stronger effect = lower value",0.933 (inactive)
same,normalized growth,"S. cerevisiae deletion strains, locus YNL224C, strain SQS1, stronger effect = lower value",1.04 (inactive)
same,normalized growth,"S. cerevisiae deletion strains, locus YNL233W, strain BNI4, stronger effect = lower value",0.751 (active)
same,normalized growth,"S. cerevisiae deletion strains, locus YNL248C, strain rpa49, stronger effect = lower value",0.818 (active)
same,normalized growth,"S. cerevisiae deletion strains, locus YNL250W, strain rad50, stronger effect = lower value",1 (inactive)
same,normalized growth,"S. cerevisiae deletion strains, locus YNL271C, strain bni1, stronger effect = lower value",1 (inactive)
same,normalized growth,"S. cerevisiae deletion strains, locus YNL298W, strain CLA4, stronger effect = lower value",1.02 (inactive)
same,normalized growth,"S. cerevisiae deletion strains, locus YNL307C, strain MCK1, stronger effect = lower value",0.815 (active)
same,normalized growth,"S. cerevisiae deletion strains, locus YNL322C, strain KRE1 (second series), stronger effect = lower value",1.11 [resistant] (active)
same,normalized growth,"S. cerevisiae deletion strains, locus YNL322C, strain KRE1, stronger effect = lower value",0.884 (active)
same,normalized growth,"S. cerevisiae deletion strains, locus YNR049C, strain mso1, stronger effect = lower value",1.04 (inactive)
same,normalized growth,"S. cerevisiae deletion strains, locus YNR052C, strain pop2, stronger effect = lower value",0.737 (active)
same,normalized growth,"S. cerevisiae deletion strains, locus YOL012C, strain htz1",1.18 (inactive)
same,normalized growth,"S. cerevisiae deletion strains, locus YOL147C, strain pex11, stronger effect = lower value",0.941 (inactive)
same,normalized growth,"S. cerevisiae deletion strains, locus YOR001W, strain rrp6, stronger effect = lower value",0.871 (active)
same,normalized growth,"S. cerevisiae deletion strains, locus YOR061W, strain CKA2, stronger effect = lower value",0.942 (inactive)
same,normalized growth,"S. cerevisiae deletion strains, locus YOR069W, strain VPS5, stronger effect = lower value",0.963 (inactive)
same,normalized growth,"S. cerevisiae deletion strains, locus YOR070C, strain gyp1, stronger effect = lower value",0.29 (active)
same,normalized growth,"S. cerevisiae deletion strains, locus YOR080W, strain dia2, stronger effect = lower value",0.969 (inactive)
same,normalized growth,"S. cerevisiae deletion strains, locus YOR083W, strain WHI5 (second series), stronger effect = lower value",0.977 (inactive)
same,normalized growth,"S. cerevisiae deletion strains, locus YOR083W, strain WHI5, stronger effect = lower value",0.944 (inactive)
same,normalized growth,"S. cerevisiae deletion strains, locus YOR106W, strain vam3, stronger effect = lower value",0.935 (inactive)
same,normalized growth,"S. cerevisiae deletion strains, locus YOR136W, strain idh2, stronger effect = lower value",0.98 (inactive)
same,normalized growth,"S. cerevisiae deletion strains, locus YOR144C, strain elg1, stronger effect = lower value",1 (inactive)
same,normalized growth,"S. cerevisiae deletion strains, locus YOR184W, strain ser1, stronger effect = lower value",0.847 (active)
same,normalized growth,"S. cerevisiae deletion strains, locus YOR231W, strain MKK1, stronger effect = lower value",0.991 (inactive)
same,normalized growth,"S. cerevisiae deletion strains, locus YOR265W, strain rbl2, stronger effect = lower value",0.974 (inactive)
same,normalized growth,"S. cerevisiae deletion strains, locus YOR270C, strain vph1, stronger effect = lower value",0.381 (active)
same,normalized growth,"S. cerevisiae deletion strains, locus YOR290C, strain snf2, stronger effect = lower value",0.843 (active)
same,normalized growth,"S. cerevisiae deletion strains, locus YOR316C, strain cot1, stronger effect = lower value",1.02 (inactive)
same,normalized growth,"S. cerevisiae deletion strains, locus YPL051W, strain arl3, stronger effect = lower value",0.789 (active)
same,normalized growth,"S. cerevisiae deletion strains, locus YPL078C, strain atp4, stronger effect = lower value",0.914 (inactive)
same,normalized growth,"S. cerevisiae deletion strains, locus YPL106C, strain sse1, stronger effect = lower value",1.17 [resistant] (active)
same,normalized growth,"S. cerevisiae deletion strains, locus YPL240C, strain hsp82, stronger effect = lower value",1 (inactive)
same,normalized growth,"S. cerevisiae deletion strains, locus YPL241C, strain CIN2, stronger effect = lower value",0.89 (active) and 0.969 (inactive)
same,normalized growth,"S. cerevisiae deletion strains, locus YPL256C, strain CLN2, stronger effect = lower value",0.99 (inactive)
same,normalized growth,"S. cerevisiae deletion strains, locus YPR119W, strain clb2, stronger effect = lower value",1.04 (inactive)
same,normalized growth,"S. cerevisiae deletion strains, locus YPR141C, strain kar3, stronger effect = lower value",1.04 (inactive)
same,normalized growth,"S. cerevisiae deletion strains, locus YPR163C, strain tif3, stronger effect = lower value",0.575 (active)
same,normalized growth,"S. cerevisiae deletion strains, locus YPR167C, strain met16, stronger effect = lower value",0.942 (inactive)
same,normalized growth,"S. cerevisiae deletion strains, strain wtn01, stronger effect = lower value",0.776 (active)
same,normalized growth,"S. cerevisiae strains, strain wild type, stronger effect = lower value",0.833 (active)

# Source: PubChem BioAssay AID1159580 (chemical genetic matrix, 2015)
